# Sampled rows, rich in hits. Any-hit rate of the full collection: about 0.67%.
# GC-B act: GC-B (human) receptor activation | P20594 | HEK293-GC-B cells, CNP EC30, cGMP TR-FRET; 0% at EC30 CNP, 100% saturating CNP | activation, % at 10 µM | actives 0.11% (n = 370,000) | AID 1920062;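 active = activation at 10 µM reaching about 35% in either raw or pattern-adjusted values, limit read from the data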
# GC-A act: GC-A (human) enzyme activation; activation, % at 10 µM; HEK293 GC-A cells, cGMP TR-FRET, EC30 ANP; 0% at EC30 ANP, 100% saturating ANP; P16066; actives 0.14% (n = 370,000); in the data active = activation above about 40%
# Target sequence (P16066 whole entry, looked up): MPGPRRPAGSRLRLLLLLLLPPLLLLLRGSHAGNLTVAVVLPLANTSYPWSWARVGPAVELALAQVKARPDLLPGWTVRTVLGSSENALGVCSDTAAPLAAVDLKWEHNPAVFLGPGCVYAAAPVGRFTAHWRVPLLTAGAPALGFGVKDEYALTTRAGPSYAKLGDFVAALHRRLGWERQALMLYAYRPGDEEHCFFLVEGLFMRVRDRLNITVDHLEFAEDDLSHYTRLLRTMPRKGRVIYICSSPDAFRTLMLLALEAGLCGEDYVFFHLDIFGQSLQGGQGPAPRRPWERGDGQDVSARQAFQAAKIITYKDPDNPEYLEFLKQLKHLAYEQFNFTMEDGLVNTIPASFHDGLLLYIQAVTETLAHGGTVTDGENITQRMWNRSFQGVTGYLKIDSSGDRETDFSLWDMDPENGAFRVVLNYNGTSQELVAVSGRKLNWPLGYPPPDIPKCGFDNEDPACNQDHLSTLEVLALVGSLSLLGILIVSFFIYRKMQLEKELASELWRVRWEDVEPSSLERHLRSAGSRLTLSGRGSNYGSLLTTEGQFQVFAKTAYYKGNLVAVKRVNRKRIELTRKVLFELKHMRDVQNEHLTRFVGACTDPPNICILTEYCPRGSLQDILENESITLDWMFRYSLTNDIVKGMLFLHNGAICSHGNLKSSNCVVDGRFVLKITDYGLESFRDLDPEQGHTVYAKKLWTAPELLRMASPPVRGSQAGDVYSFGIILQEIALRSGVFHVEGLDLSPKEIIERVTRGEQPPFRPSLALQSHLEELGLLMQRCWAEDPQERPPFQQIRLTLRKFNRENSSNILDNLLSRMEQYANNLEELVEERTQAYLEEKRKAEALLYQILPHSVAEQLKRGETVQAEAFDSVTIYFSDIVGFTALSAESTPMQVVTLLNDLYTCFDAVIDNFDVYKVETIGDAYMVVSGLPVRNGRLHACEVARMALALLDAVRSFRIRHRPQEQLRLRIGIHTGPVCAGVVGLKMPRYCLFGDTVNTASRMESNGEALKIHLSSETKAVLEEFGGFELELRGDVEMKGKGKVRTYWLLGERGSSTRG
# CaV13 ICDI inh: Primary screen for inhibitors of IQ motif and Ca2+-dependent inactivation inhibitor domain binding in CACNA1D, Förster resonance energy transfer in living cells, … | inhibition, % at 12.3 µM | actives 0.098% (n = 340,000) | HEK cells, CFP/YFP FRET ICDI-IQ, plate reader, 10 min; percent FRET-ratio fall versus neutral wells;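 active = mean replicate inhibition of at least 30% and at least 1% of replicates passing that level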
# Rin1-Abl PPI inh: inhibitors of human Rin1-Abl protein interaction; AID 588664; inhibition, % at 7.35 µM; P00519+Q13671; actives 0.4% (n = 360,000); TR-FRET Rin1/Abl binding, biochemical; in the data active = inhibition above about 5%, passing the limit was not always enough
# A number is an active result; 0 = inactive; - = not tested or not shown; + = active, no number; ! = repeats disagree.
SMILES,GC-B act,GC-A act,CaV13 ICDI inh,Rin1-Abl PPI inh
CC1CCCN(CCC(=O)c2ccccc2)C1 (stereo not drawn),0,67,0,0
COC(=O)C1=C(C)N(Cc2cccc(C(F)(F)F)c2)C(=NCc2ccccc2C(F)(F)F)NC1c1cccc(F)c1 (stereo not drawn),0,0,-,-
CC(=O)Nc1ccc(Nc2c3c4c(cccc4n(C)c2=O)C(=O)c2ccccc2-3)cc1,38,0,0,0
COc1ccc(N(C)C(=O)c2sc(Cl)nc2C)cc1,0,0,0,0
O=C(COC(=O)CCc1c[nH]c(=O)[nH]1)Nc1cccc(Cl)c1,0,0,0,11
CCOc1ccccc1-c1c2cc(O)c(=O)cc-2oc2cc(O)c(O)cc12,-,-,-,54
COc1ccc(-n2c(SCC(=O)Nc3cc(C)on3)nc3c([nH]c4ccccc43)c2=O)cc1,0,77,0,0
S=c1[nH]c2ccc(Cc3ccc4[nH]c(=S)[nH]c4c3)cc2[nH]1,0,0,42,0
COc1ccc(S[C@]2(C(=O)N3CCN(C(C)=O)CC3)CC(=O)N(C(=O)C3CC3)[C@@H]2c2ccc(OC)cc2)cc1,0,0,-,-
CCOC(=O)N1CCN(c2ncc(C(F)(F)F)cc2Cl)CC1,0,0,0,0
N#Cc1ccc(-c2cccnc2)nc1SCc1ccc(Cl)c(Cl)c1,0,0,0,0
Cc1ccc2nc3nc(NCC4CCCO4)c(C(=O)NC4CCCC4)cc3c(=O)n2c1 (stereo not drawn),0,0,0,0
COC(=O)C1CN(Cc2ccc(OC)cc2)CCS(=O)(=O)N1Cc1ccc(F)cc1 (stereo not drawn),0,0,-,-
Cc1csc(SCC(=O)N(C)C2CCS(=O)(=O)C2)n1 (stereo not drawn),90,0,0,0
Cn1cccc1C=NNC(=O)c1cc(-c2ccc(Cl)cc2)n[nH]1,0,0,-,-
CN(C)C(=O)CSc1nc2ccc(C(=O)c3ccccc3)cc2[nH]1,0,0,62,0
C=CCN(C)C(C#Cc1ccccc1)Cc1ccccc1 (stereo not drawn),0,0,-,-
C[N+]1(CCC(=O)c2ccccc2)CCCCC1,0,73,0,0
CC(=O)Nc1ccc(NC(=O)C2(C)Cc3c(-c4cccc(C(N)=O)c4)ccnc3O2)cc1 (stereo not drawn),0,0,0,0
COc1ccc(NC(=O)c2cc(-c3cc(F)ccc3OC(C)C)n[nH]2)c(C)c1,61,56,0,0
COc1ccc(OC)c(-c2c3cc(O)c(=O)cc-3oc3cc(O)c(O)cc23)c1,-,-,-,55
O=C(Nc1nc2c(F)cc(F)cc2s1)C1CCN(C(=O)c2ccc(F)cc2)CC1,0,68,0,0
Cn1c(-c2cc3ccc(OC(=O)C(C)(C)C)cc3oc2=O)nc2ccccc21,0,0,0,0
C[C@@H]1CCC(=O)N(C[C@@H](C)CC#N)CC1,0,0,0,0
CCCOc1c(Br)cc(C2C3=C(CCCC3=O)N(C)C3=C2C(=O)CCC3)cc1OC,0,0,+,0
SMILES,GC-B act,GC-A act,CaV13 ICDI inh,Rin1-Abl PPI inh
COc1ccccc1-c1cc(-c2ccc(O)cc2)nc(N)c1C#N,0,41,0,0
COC(=O)c1cc(-c2cc(Cl)ccc2OC)c(=O)n2c1CCC2,0,0,-,-
CC(Sc1nc2ccc(C(=O)c3ccccc3)cc2[nH]1)C(=O)O (stereo not drawn),0,0,0,0
CCC(C)Sc1cc(-c2nc3ccc(Cl)cn3c2NC2CCCCC2)ccc1OC (stereo not drawn),0,0,0,0
C=C(C)CSc1nnc(-c2cc(-c3ccccc3)n[nH]2)n1N,0,0,-,-
O=C1c2ccccc2C(=O)N1/N=C/c1ccc(O)c(O)c1O,-,-,-,65
O=C(CCc1nc(-c2ccccc2F)no1)NCCc1cccc(F)c1,0,0,-,-
CC(=O)Oc1ccc2cc(-c3nc4ccccc4n3C)c(=O)oc2c1,0,0,33,0
Fc1ccccc1-c1ccc(/C=N/Nc2nc3ccccc3[nH]2)o1,0,0,54,0
COc1cc(OC)c(OC)cc1/C=C1\CC(C)C/C(=C\c2cc(OC)c(OC)cc2OC)C1=O (stereo not drawn),0,49,0,0
CC1CN(C(=O)CCC(=O)NCCc2ccccc2)c2ccccc2O1 (stereo not drawn),0,0,0,0
N#CCCCc1cn(-c2ccc(-c3noc4c3C(=O)N(CC(=O)N3CCOCC3)CC4)cc2)nn1,0,0,-,-
Cc1ccc2c(c1)N(C(=O)CCC(=O)NCCN1CCOCC1)CC(C)O2 (stereo not drawn),0,0,0,0
O=S1(=O)c2c(cccc2N2CCSCC2)Oc2ccccc2CN1Cc1cn(Cc2ccc(Cl)cc2)nn1,0,0,-,-
C=CCn1c(SCC(=O)Nc2cc(C)on2)nc2c([nH]c3ccccc32)c1=O,0,0,0,0
CCOc1ccc(-n2c(SCC(=O)Nc3cc(C)on3)nc3c([nH]c4ccccc43)c2=O)cc1,0,71,0,0
COc1ccc(-n2c(SCC(=O)Nc3cc(C)on3)nc3c([nH]c4ccccc43)c2=O)cc1OC,0,72,0,0
O=C(CCN1CCCCC1)c1ccccc1,0,62,0,0
CC(=O)N1Cc2ccccc2CC1C(=O)N1CCN(c2ccccc2)CC1 (stereo not drawn),78,0,0,0
Cc1ccc(-c2nc3cnccn3c2Nc2ccc3c(c2)OCO3)cc1,50,51,0,0
CCOC(=O)c1c(C)n(C)c2ccc(OCC(O)CN3CCC(C)CC3)cc12 (stereo not drawn),0,0,40,0
O=c1c2c3nc4ccccc4nc3n(Cc3ccccc3)c2ncn1Cc1ccco1,48,46,0,0
C[C@@H](CC#N)CN1CC[C@H](C(C)(C)C)CCC1=O,0,0,34,0
COc1ccc(-c2nc3cnccn3c2Nc2ccc3c(c2)OCO3)cc1,47,52,0,0
COCCCn1c(=N)c(C(=O)NC2CCCCC2)cc2c(=O)n3ccccc3nc21,0,0,43,0
SMILES,GC-B act,GC-A act,CaV13 ICDI inh,Rin1-Abl PPI inh
COc1ccc(N2CCN(C(=O)C3Cc4ccccc4CN3C(=O)c3ccccc3)CC2)cc1 (stereo not drawn),0,0,0,0
CCCCNc1c(-c2ccc(SC(C)CC)c(OC)c2)nc2ccc(Cl)cn12 (stereo not drawn),0,40,0,0
Cc1cc(NS(=O)(=O)c2ccc(NC(=O)CSc3nnc(SCc4ccc(Cl)cc4)s3)cc2)nc(C)n1,0,0,-,-
COc1cc(-c2nc(C(=O)NCC3CCCO3)cc3c2[nH]c2ccccc23)cc(OC)c1OC (stereo not drawn),59,53,-,0
CCOc1ccc2nc(NCCCNS(=O)(=O)c3ccc(F)cc3)c(C#N)cc2c1,0,0,33,0
N#Cc1ccc(-c2cccnc2)nc1SCc1ccc(Cl)cc1Cl,42,0,0,0
C[C@H]1[C@@H](NC(=O)/C=C/c2ccccc2)CC[C@@]23CCCN2C(=O)CCC[C@@H]13,0,0,-,-
C=CCn1c(COc2ccccc2)nnc1SCC(=O)Nc1ccc(Oc2ccccc2)cc1,0,0,-,-
COc1ccccc1C(=O)c1cc2ccc(O)cc2oc1=O,0,0,144,0
Cc1ccc(S(=O)(=O)N2CCN(C(=O)c3ccccn3)CC2)c(C)c1,0,0,0,0

# Assay outcomes as filed in PubChem BioAssay.
